Measured values as given in the supplement of paper PMC10849652.
About 8,800 targets were measured; listed, in parts, are those with a hit and a random draw of the rest. About 0.5% of all pairs of compound and target were hits.

Columns and labels:
Test in all cases: log2 fold change, soluble protein after heating vs DMSO (PISA); higher = thermal stabilisation; K562 lysate, 10 uM; active = over 0.2 and 3.5 SD of the protein, either way, in both replicates (recomputed)
ibrutinib = compound: C=CC(=O)N1CCC[C@@H](n2nc(-c3ccc(Oc4ccccc4)cc3)c3c(N)ncnc32)C1 [ibrutinib]
Summary of the method: (§1)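 Following dounce homogenisation of K562 pellets in PBS pH 7.4 with 1 mM MgCl2, crude extract at 1 mg/mL protein was incubated for 30 min with 10 μM compound. Aliquots were then heated for 3 min over 48°C-58°C and pooled, NP-40 was added to 0.5% at 4°C, and soluble protein was recovered as the supernatant at 21,000xg for 90 min. Channel-sum-equalised TMTpro 16plex LC-MS/MS quantified this protein. Each value, from duplicates, is a log-two fold change in thermal stability relative to solvent controls.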

[1] = compound: CC(=O)c1cnc2ccc(-c3cc(Cl)c(O)c(Cl)c3)nc2c1N[C@H]1CC[C@H](CN(C)C)CC1
Summary of the method: as §1

ralimetinib = compound: CC(C)(C)Cn1c(N)nc2ccc(-c3[nH]c(C(C)(C)C)nc3-c3ccc(F)cc3)nc21 [ralimetinib]
Summary of the method: as §1

[2] = compound: CC(C)(O)CC(=O)NCCn1ccc2ncnc(Nc3ccc(Oc4cccc(C(F)(F)F)c4)c(Cl)c3)c21
Summary of the method: as §1

[3] = compound: CC(C)C1=C2N=C(C=C(N2N=C1)NCC3=CC=CC=C3)NCCCCCCN
Summary of the method: as §1

[4] = compound: CC1=C(C(CC(=O)N1)C2=CC=C(C=C2)C(F)(F)F)C(=O)NC3=C(C=C4C(=C3)C=NN4)F
Summary of the method: as §1

[5] = compound: CC1=C(C2=C(C=C1)C(=O)C3=CC=CC=C3N2CCCN)C
Summary of the method: as §1

[6] = compound: CC1=C(C=C(C=C1)NC(=O)C2=CC(=CC=C2)C(C)(C)C#N)NC3=CC4=C(C=C3)N=CN(C4=O)C
Summary of the method: as §1

[7] = compound: CC1=C(C=C(C=C1)NC(=O)C2=CC(=CC=C2)N(C)C)NC(=O)C3=CC=C(C=C3)O
Summary of the method: as §1

[8] = compound: CC1=CC=C(C=C1)SC2=C3C=C(SC3=CN=C2)C(=O)N
Summary of the method: as §1

vemurafenib = compound: CCCS(=O)(=O)Nc1ccc(F)c(C(=O)c2c[nH]c3ncc(-c4ccc(Cl)cc4)cc23)c1F [vemurafenib]
Summary of the method: as §1

[9] = compound: CCCS(=O)(=O)Nc1ccc(F)c(C(=O)c2c[nH]c3ncc(Cl)cc23)c1F
Summary of the method: as §1

barasertib = compound: CCN(CCCOc1ccc2c(Nc3cc(CC(=O)Nc4cccc(F)c4)[nH]n3)ncnc2c1)CCOP(=O)(O)O [barasertib]
Summary of the method: as §1

[10] = compound: CC[C@@H]1C(=O)N(C)c2cnc(Nc3ccc(C(=O)NC4CCN(C)CC4)cc3OC)nc2N1C1CCCC1
Summary of the method: as §1

volasertib = compound: CC[C@@H]1C(=O)N(C)c2cnc(Nc3ccc(C(=O)N[C@H]4CC[C@H](N5CCN(CC6CC6)CC5)CC4)cc3OC)nc2N1C(C)C [volasertib]
Summary of the method: as §1

[11] = compound: CCn1c(C(=O)N(C2CC2)C2CC2)cc2c3c(ncn3C)c(Nc3cc(C)n(C)n3)nc21
Summary of the method: as §1

[12] = compound: CCn1cc(-c2ccnc3[nH]c(-c4cccc(CN(C)C)c4)cc23)c(-c2ccc(NC(=O)N(C)C)cc2)n1
Summary of the method: as §1

[13] = compound: CN1CCC(CNc2ccc3ncc(-c4cccc(OC(F)(F)F)c4)n3n2)CC1
Summary of the method: as §1

saracatinib = compound: CN1CCN(CCOc2cc(OC3CCOCC3)c3c(Nc4c(Cl)ccc5c4OCO5)ncnc3c2)CC1 [saracatinib]
Summary of the method: as §1

sotrastaurin = compound: CN1CCN(c2nc(C3=C(c4c[nH]c5ccccc45)C(=O)NC3=O)c3ccccc3n2)CC1 [sotrastaurin]
Summary of the method: as §1

Measured: log2 fold change

NCAPD3 (UniProt P42695)
UniProt P42695, sequence (P42695 whole entry, looked up): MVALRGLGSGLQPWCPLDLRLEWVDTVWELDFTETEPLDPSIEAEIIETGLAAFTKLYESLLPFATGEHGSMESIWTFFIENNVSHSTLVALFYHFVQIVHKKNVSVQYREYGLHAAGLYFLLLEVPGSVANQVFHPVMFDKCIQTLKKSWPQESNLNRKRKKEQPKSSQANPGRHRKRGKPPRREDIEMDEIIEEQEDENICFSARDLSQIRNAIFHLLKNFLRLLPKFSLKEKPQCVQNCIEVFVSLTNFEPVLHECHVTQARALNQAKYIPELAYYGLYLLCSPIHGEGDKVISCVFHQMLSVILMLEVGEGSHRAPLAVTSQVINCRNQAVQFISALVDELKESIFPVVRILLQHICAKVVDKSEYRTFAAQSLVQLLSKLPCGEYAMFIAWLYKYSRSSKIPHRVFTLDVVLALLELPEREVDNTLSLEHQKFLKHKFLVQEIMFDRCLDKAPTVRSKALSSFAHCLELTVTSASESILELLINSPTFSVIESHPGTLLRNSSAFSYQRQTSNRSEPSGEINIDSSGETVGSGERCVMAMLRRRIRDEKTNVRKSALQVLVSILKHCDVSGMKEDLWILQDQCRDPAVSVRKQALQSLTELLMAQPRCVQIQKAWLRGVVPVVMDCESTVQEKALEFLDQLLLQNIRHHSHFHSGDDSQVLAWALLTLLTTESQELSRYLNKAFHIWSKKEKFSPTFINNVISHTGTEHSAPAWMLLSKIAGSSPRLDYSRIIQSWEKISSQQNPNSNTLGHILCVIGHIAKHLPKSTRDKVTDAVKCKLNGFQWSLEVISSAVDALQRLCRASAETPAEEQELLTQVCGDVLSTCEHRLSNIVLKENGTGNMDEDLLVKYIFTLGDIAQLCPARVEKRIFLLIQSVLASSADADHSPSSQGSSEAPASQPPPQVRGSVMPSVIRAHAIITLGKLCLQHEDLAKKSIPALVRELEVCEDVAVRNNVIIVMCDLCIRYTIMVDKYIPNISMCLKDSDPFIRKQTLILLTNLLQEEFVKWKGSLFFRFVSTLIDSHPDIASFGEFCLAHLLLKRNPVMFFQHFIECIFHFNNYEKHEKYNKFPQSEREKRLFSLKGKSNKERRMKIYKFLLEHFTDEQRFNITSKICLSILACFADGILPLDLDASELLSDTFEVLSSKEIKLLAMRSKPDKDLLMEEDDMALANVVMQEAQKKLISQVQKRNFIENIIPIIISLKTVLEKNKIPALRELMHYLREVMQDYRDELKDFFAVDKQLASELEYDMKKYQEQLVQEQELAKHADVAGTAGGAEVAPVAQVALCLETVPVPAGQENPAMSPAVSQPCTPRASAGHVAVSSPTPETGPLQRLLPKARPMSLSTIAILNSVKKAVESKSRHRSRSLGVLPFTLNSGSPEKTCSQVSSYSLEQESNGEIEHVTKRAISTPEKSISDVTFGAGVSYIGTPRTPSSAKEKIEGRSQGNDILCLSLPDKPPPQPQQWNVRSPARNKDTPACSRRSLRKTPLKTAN
inactive: ibrutinib 0.001 | [1] -0.017 | ralimetinib 0.043 | [2] -0.019 | [3] -0.008 | [4] 0.007 | [5] -0.024 | [6] -0.012 | [7] 0.036 | [8] -0.012 | vemurafenib -0.032 | [9] 0.047 | barasertib 0.06 | [10] -0.013 | volasertib -0.088 | [11] 0.035 | [12] 0.068 | [13] -0.015 | saracatinib 0.008 | sotrastaurin 0.003

NIT2 (UniProt Q9NQR4)
UniProt Q9NQR4, sequence (Q9NQR4 whole entry, looked up): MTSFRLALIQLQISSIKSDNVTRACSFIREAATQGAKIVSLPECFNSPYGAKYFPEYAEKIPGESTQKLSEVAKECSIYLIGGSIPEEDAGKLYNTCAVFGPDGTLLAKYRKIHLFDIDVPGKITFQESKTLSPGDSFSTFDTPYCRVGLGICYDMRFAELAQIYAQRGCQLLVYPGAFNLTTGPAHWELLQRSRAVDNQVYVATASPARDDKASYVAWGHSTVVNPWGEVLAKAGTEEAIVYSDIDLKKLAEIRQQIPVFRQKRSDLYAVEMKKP
inactive: ibrutinib 0.026 | [1] 0.014 | ralimetinib -0.038 | [2] -0.041 | [3] 0.014 | [4] 0.017 | [5] 0.014 | [6] 0.017 | [7] 0.019 | [8] 0 | vemurafenib -0.003 | [9] 0.005 | barasertib -0.008 | [10] 0.005 | volasertib -0.004 | [11] -0.004 | [12] 0.02 | [13] -0.013 | saracatinib -0.008 | sotrastaurin -0.012

OSGEP (UniProt Q9NPF4)
UniProt Q9NPF4, sequence (Q9NPF4 whole entry, looked up): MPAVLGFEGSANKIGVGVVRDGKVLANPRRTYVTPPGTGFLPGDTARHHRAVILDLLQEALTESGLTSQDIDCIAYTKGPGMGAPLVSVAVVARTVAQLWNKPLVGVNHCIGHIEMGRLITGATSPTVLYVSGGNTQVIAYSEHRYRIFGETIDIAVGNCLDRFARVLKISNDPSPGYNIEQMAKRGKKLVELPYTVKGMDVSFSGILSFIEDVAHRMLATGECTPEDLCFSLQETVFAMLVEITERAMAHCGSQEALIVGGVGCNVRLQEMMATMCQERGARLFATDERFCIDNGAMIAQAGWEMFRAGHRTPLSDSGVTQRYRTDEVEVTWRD
inactive: ibrutinib -0.009 | [1] 0.02 | ralimetinib 0.022 | [2] -0.03 | [3] -0.003 | [4] 0 | [5] 0.001 | [6] 0.012 | [7] -0.057 | [8] -0.002 | vemurafenib 0.003 | [9] 0.026 | barasertib 0.031 | [10] -0.059 | volasertib -0.037 | [11] -0.03 | [12] -0.065 | [13] 0.026 | saracatinib -0.006 | sotrastaurin -0.008

NUP205 (UniProt Q92621)
UniProt Q92621, sequence (Q92621 whole entry, looked up): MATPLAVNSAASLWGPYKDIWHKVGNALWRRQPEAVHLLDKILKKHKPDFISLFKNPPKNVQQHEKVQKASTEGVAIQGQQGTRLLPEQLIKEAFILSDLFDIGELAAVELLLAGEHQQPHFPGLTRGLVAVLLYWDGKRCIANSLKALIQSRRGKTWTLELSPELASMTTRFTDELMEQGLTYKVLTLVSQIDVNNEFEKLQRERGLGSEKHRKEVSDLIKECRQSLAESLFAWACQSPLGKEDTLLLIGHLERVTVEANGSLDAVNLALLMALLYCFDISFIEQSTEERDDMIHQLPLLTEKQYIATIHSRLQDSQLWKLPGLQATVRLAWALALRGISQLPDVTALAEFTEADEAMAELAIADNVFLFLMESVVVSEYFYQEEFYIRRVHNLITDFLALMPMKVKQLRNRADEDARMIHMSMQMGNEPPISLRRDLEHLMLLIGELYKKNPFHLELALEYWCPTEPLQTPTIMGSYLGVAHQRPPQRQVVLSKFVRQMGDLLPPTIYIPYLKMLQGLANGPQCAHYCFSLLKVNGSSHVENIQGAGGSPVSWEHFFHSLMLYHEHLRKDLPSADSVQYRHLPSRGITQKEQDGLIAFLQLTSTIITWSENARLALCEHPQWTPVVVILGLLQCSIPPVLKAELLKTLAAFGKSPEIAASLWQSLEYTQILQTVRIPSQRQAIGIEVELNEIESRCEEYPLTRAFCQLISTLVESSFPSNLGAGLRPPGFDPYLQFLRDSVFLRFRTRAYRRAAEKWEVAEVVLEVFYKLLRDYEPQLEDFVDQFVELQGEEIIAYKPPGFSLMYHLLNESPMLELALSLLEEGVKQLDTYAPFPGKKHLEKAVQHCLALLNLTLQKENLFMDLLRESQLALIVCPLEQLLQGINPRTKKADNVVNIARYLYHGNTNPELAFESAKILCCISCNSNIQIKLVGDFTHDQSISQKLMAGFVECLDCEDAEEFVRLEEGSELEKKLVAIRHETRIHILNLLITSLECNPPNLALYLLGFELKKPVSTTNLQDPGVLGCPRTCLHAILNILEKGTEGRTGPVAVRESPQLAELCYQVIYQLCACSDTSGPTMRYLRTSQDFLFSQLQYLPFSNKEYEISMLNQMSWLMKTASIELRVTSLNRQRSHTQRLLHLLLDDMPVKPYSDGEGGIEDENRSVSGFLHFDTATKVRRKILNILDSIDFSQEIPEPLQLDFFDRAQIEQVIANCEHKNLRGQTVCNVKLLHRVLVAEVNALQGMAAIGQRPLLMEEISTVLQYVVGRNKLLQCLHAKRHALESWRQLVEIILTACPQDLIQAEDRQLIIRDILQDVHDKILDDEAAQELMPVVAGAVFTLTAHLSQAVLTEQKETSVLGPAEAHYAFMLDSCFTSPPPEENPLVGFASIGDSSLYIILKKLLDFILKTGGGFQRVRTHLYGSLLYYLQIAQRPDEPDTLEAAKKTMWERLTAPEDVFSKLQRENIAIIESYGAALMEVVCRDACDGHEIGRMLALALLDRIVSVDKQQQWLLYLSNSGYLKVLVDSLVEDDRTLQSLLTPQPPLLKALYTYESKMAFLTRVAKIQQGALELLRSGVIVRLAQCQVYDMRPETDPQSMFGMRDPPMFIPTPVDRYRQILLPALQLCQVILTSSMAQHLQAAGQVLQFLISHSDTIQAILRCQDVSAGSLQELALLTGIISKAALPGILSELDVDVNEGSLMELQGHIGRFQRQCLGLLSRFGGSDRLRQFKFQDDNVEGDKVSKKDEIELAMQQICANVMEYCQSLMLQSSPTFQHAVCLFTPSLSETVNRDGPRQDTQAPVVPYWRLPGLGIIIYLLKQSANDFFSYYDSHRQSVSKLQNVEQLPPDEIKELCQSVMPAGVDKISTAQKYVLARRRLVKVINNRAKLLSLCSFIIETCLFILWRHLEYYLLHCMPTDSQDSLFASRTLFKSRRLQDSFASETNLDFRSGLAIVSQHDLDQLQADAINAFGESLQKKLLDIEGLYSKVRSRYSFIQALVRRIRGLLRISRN
inactive: ibrutinib 0.015 | [1] 0.026 | ralimetinib 0.026 | [2] -0.006 | [3] -0.036 | [4] 0.003 | [5] 0.022 | [6] 0.026 | [7] 0.017 | [8] 0.008 | vemurafenib 0.007 | [9] 0.017 | barasertib 0.038 | [10] -0.047 | volasertib -0.074 | [11] 0.027 | [12] -0.075 | [13] -0.064 | saracatinib 0.043 | sotrastaurin 0.022
